Assay outcomes (PubChem BioAssay)
aSyn 5UTR act – Activators working through SNCA 5'UTR binding (MLPCN). alpha-synuclein 5'UTR reporter, activators screen. activity score, % (tested at 7.5 µM), hits read low. 7.1% of 300,000 active; in the data active means activity score below about -60%
Of the large screens only hits and unclear results are named; the others gave an inactive call. Only a sample is shown.

Cc1cc(C(=O)Nc2ccccc2)nn1C(C)(C)C	aSyn 5UTR act -111.7
O=[N+]([O-])c1ccccc1-c1cc(-c2ccccc2)cc(-c2ccccc2)[n+]1Cc1ccccc1Cl	none
C/C=C(\C)C(=O)N[C@@H](c1ccccc1)[C@@H](O)C(=O)O[C@H]1C[C@@]2(O)[C@@H](OC(=O)c3ccccc3)C3[C@](C)(C(=O)[C@H](OC(C)=O)C(=C1C)C2(C)C)[C@@H](O)C[C@H]1OC[C@@]31OC(C)=O (stereo partly drawn)	none
COc1cccc(OC)c1C1=NCC(=O)Nc2c1oc1ccc(Br)cc21	none
Cc1ccc(-c2nc3ccc(Cl)cc3n2OC(=O)N(C)C)cc1	aSyn 5UTR act -129.1
COC(=O)c1ccc(CC(C(=O)c2ccccc2)N(C)C)cc1 (stereo not drawn)	aSyn 5UTR act -153.9
Cc1ccc(CN2C3CCCC2CC(NC(=O)Nc2cccc(F)c2)C3)cc1 (stereo not drawn)	aSyn 5UTR act -98.7
CCCCCCC[n+]1ccc(-c2cc[n+](CCCCCCC)cc2)cc1	none
Cn1c(O)c(Cc2ccc(OCc3ccccc3)cc2)c(=O)n(C)c1=O	aSyn 5UTR act -139.9
Cc1nc2ccccc2c(=O)n1-c1ccc([N+](=O)[O-])cc1	aSyn 5UTR act -121.0
CCOc1cccc(CNCCc2c(C)[nH]c3ccc(OC(F)(F)F)cc23)c1O	none
Clc1ccc2sc(C3CCNCC3)nc2c1	aSyn 5UTR act -159.4
O=c1[nH]c(=S)[nH]c(O)c1N=Nc1ccc(SC(F)F)cc1	aSyn 5UTR act -72.0
Nc1ccc2c(c1)Cc1ccccc1-2	aSyn 5UTR act -174.6
CCCC(=O)Nc1cc(C(=O)N2CCC3(CC2)OCCO3)ccc1S(=O)(=O)c1ccc(C)cc1	none
Cc1nc2ccccc2c(=O)n1-c1ccc(Cl)c(Cl)c1	aSyn 5UTR act -137.6
O=Cc1cn(Cc2cccc([N+](=O)[O-])c2)c2ccccc12	none
CN(C)C(Cc1ccc(Cl)cc1)C(=O)c1ccccc1 (stereo not drawn)	aSyn 5UTR act -81.6
CCOc1ccccc1-n1c(O)c(C=Nc2ccc(N(CC)CC)cc2)c(=O)[nH]c1=O	aSyn 5UTR act -65.5
CN(C)C(=O)Oc1ccc(-c2cn3cc(C(F)(F)F)ccc3n2)cc1	aSyn 5UTR act -85.7
O=C(c1ccccc1)c1ccc(N=Nc2c(O)[nH]c(=O)[nH]c2=O)cc1	aSyn 5UTR act -73.8
O=c1nc(/C=C/c2ccc(Cl)cc2Cl)cc(C(F)(F)F)[nH]1	aSyn 5UTR act -63.6
C/C1=C\[C@@H](C)C/C=C/[C@H]2[C@@H]3O[C@]3(C)[C@@H](C)[C@H]3[C@H](Cc4c[nH]c5ccccc45)NC(=O)[C@]32C(=O)/C=C/C(=O)[C@@H]1O	none
CC(=O)OC1CC[C@]2(C#N)[C@H]3CC[C@]4(C)[C@H](C5C=CC(=O)O5)CCC4(O)C3CCC2(O)C1 (stereo partly drawn)	none
COc1ccc(-c2cc(=NCCC(=O)O)c3cc(C)ccc3o2)cc1	aSyn 5UTR act -121.1
Cc1ccc2nc(N3CCC(C(=O)N4CCC5(CC4)OCCO5)CC3)sc2c1	aSyn 5UTR act -78.5
NC(Cc1nc2ccccc2[nH]1)c1ccc(Cl)cc1 (stereo not drawn)	aSyn 5UTR act -166.7
NC(=S)c1cn(C2OC(CO)C(O)C2O)c2ncnc(N)c12 (stereo not drawn)	none
O=C(C1CCN(c2nc3ccc(Br)cc3s2)CC1)N1CCC2(CC1)OCCO2	aSyn 5UTR act -80.4
C[C@@H]1O[C@@H](O[C@H]2C[C@@H](O)[C@]3(CO)[C@H]4[C@H](O)C[C@]5(C)[C@@H](C6COC(=O)C6)CC[C@]5(O)[C@@H]4CC[C@]3(O)C2)[C@H](O)[C@H](O)[C@H]1O (stereo partly drawn)	none
COC1CC(OC2CCC3(C)C(CCC4C3CCC3(C)C(C5=CC(=O)OC5)C(OC(C)=O)CC43O)C2)OC(C)C1OC1OC(COC2OC(CO)C(O)C(O)C2O)C(O)C(O)C1O (stereo not drawn)	none
CN(C)C(=O)Oc1cccc(-c2cn3cc(Cl)ccc3n2)c1	aSyn 5UTR act -82.3
CC[C@@]1(O)C(=O)OCc2c1cc1n(c2=O)Cc2cc3ccccc3nc2-1	none
CCN(CC)C(=O)c1ccc(NC(=O)c2cccc(F)c2)cc1	aSyn 5UTR act -79.9
CC1(C)CN=C(Nc2nc3ccccc3s2)S1	aSyn 5UTR act -117.9
CCc1ccc(N2C(=O)NC(=O)/C(=C/c3cccn3CCOc3ccc(C(C)CC)cc3)C2=O)cc1 (stereo not drawn)	aSyn 5UTR act -81.6
CCC1(OC(=O)CN)C(=O)OCc2c1cc1n(c2=O)Cc2cc3ccccc3nc2-1 (stereo not drawn)	none
CC[C@@]1(O)C(=O)OCc2c1cc1n(c2=O)Cc2cc3c(NC(=O)CN)cccc3nc2-1	none
N#Cc1cc2c(nc1SCC(=O)Nc1ccc(Cl)cc1)C1CCN2CC1	aSyn 5UTR act -159.2
CC(=O)OC(C)(C)/C=C/C(=O)C(C)(O)C1[C@H](O)C[C@@]2(C)C3CC=C4C(CC[C@@H](O)C4(C)C)[C@]3(CO)C(=O)C[C@]12C (stereo partly drawn)	none
Nc1ncnc2c1ccn2[C@@H]1O[C@H](CO)[C@@H](O)[C@H]1O	none
COC(=O)c1nc(-c2ccc3c(n2)C(=O)C(N)=C(OC)C3=O)c(N)c(-c2ccc(OC)c(OC)c2O)c1C	none
COc1cc(/C=C(/C)[N+](=O)[O-])ccc1OCc1ccccc1Cl	aSyn 5UTR act -133.7
N=C1c2ccccc2CN1NC(=O)c1ccc(F)cc1	aSyn 5UTR act -62.4
CCN1CCN(c2nc3ccccc3s2)CC1	aSyn 5UTR act -131.4
COc1ccc(-c2cc(=Nc3ccccc3)c3cc(C)ccc3o2)cc1	aSyn 5UTR act -100.2
CCC(=NCCC1=CCCCC1)c1c(O)[nH]c(=O)[nH]c1=O	none
CCCCCCCSc1cc(OC)c(CCNC)cc1OC	none
CN(C)c1ccc(/C=C/C=C/c2sc3ccccc3[n+]2C)cc1	none
N#Cc1cc2c(nc1SCC(=O)Nc1cc(Cl)ccc1Cl)C1CCN2CC1	aSyn 5UTR act -140.4
CN(C)C(=O)Oc1ccc2c(=O)c(Oc3ccccc3Br)coc2c1	aSyn 5UTR act -77.3
CC1CCN(CC(=O)c2ccc3c(c2)OCCO3)CC1	aSyn 5UTR act -77.5
CCn1c(NN=O)nc2ccccc21	none
COC(=O)C1=C(c2cc3ccccc3o2)C[C@@H]2CC[C@H]1N2C(=O)N1CCCCC1	none
Cc1ccc(-n2c(C)nc3cc(Cl)ccc3c2=O)nc1	aSyn 5UTR act -116.5
CC1CCN(CC(=O)c2ccccc2Cl)CC1	aSyn 5UTR act -133.6
CCCCCCOC(=O)c1ccccc1N	aSyn 5UTR act -136.0
CN1C(=O)C(=Cc2ccc(OCC(=O)Nc3ccccc3)cc2)C(=O)N(C)C1=O	aSyn 5UTR act -77.7
Cc1cc(C(=O)CS(=O)(=O)c2ccc(F)cc2)cc(C)c1OC(=O)N(C)C	aSyn 5UTR act -135.4
O=C(NC1CCCCC1)Oc1cc2oc(=O)sc2cc1Cl	aSyn 5UTR act -62.2
CCOc1ccc2nc(N3CCC(C(=O)N4CCC5(CC4)OCCO5)CC3)sc2c1	aSyn 5UTR act -82.0
CC(C)[C@H]1C(=O)O[C@H](C(C)C)C(=O)N(C)[C@@H](C(C)C)C(=O)O[C@H](C(C)C)C(=O)N(C)[C@@H](C(C)C)C(=O)O[C@H](C(C)C)C(=O)N1C	none
COc1ccc(-c2cc(C(=O)N3CCC4(CC3)OCCO4)c3ccccc3n2)cc1	aSyn 5UTR act -88.2
O=[N+]([O-])c1ccc(NC2CCCC2)c2ccncc12	none
Cc1cc(C(=O)Nc2ccc3c(c2)OCCO3)nn1C(C)(C)C	aSyn 5UTR act -136.2
CC1CC(OP(O)(=S)c2ccc(N(C)C)cc2NC(=O)c2cccs2)CC(C)(C)C1 (stereo not drawn)	aSyn 5UTR act -112.9
